From PubChem BioAssay (EPA / NIEHS)
The source made the active and inactive calls. The calls were made as follows: active = hit-call score of the fitted dose curve at least 0.9, where 1 is the maximum; inactive = score below 0.9.

How the values were obtained:
Conditions in all cases: mRNA level, 48 h; actives raise or lower the signal
BCL2L11 (gene 10018) = assay: LTEA_HepaRG_BCL2L11: Life Technologies and Expression Analysis (LTEA) Assay for Bcl-2 (BCL2L11) gene using HepaRG (AID 2283473)
How it was run: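 Read-out is BCL2L11 transcript level by qRT-PCR, normalized to three housekeeping genes and fitted bidirectionally against 0.5% DMSO vehicle. HepaRG cells received chemicals for 48 h in serum-free induction medium, 100 uM down in half-log dilutions.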

[1] = read-out: Apolipoprotein A-V (APOA5) gene, APOA5 (gene 116519); assay: LTEA_HepaRG_APOA5: Life Technologies and Expression Analysis (LTEA) Assay for Apolipoprotein A-V (APOA5) gene using HepaRG (AID 2283474)
How it was run: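 Readout is APOA5 transcript level by qRT-PCR on Fluidigm dynamic arrays, normalized to three housekeeping genes. HepaRG cultures received chemicals for 48 h at up to 100 uM (half-log steps, 0.5% DMSO), with gain or loss scored relative to DMSO.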

[2] = read-out: Apoptosis regulator Bcl-2 (Homo sapiens) (UniProt P10415); assay: LTEA_HepaRG_BCL2: Life Technologies and Expression Analysis (LTEA) Assay for Bcl-2 gene using HepaRG (AID 2283475)
How it was run: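 Differentiated human HepaRG cells in serum-free induction medium exposed 48 h, in duplicate, to 8-point half-log series from 100 uM in 0.5% DMSO. BCL2 mRNA by qRT-PCR (TaqMan/Fluidigm), normalized to ACTB, GAPDH, POLR2A; bidirectional fit against DMSO.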

[3] = read-out: Bcl-2 (BID) gene, BID (gene 637); assay: LTEA_HepaRG_BID: Life Technologies and Expression Analysis (LTEA) Assay for Bcl-2 (BID) gene using HepaRG (AID 2283476)
How it was run: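 Gene expression by qRT-PCR in HepaRG cells after 48 h exposure, duplicate wells, eight half-log concentrations topping at 100 uM in 0.5% DMSO. Normalized to ACTB, GAPDH, POLR2A; bidirectional fitting relative to DMSO.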

Caspase-3 (Homo sapiens) = Caspase-3 (Homo sapiens) (UniProt P42574); assay: LTEA_HepaRG_CASP3: Life Technologies and Expression Analysis (LTEA) Assay for cysteine-aspartic acid protease (CASP3) using HepaRG (AID 2283477)
Caspase-3 (Homo sapiens), sequence (P42574 whole entry, looked up): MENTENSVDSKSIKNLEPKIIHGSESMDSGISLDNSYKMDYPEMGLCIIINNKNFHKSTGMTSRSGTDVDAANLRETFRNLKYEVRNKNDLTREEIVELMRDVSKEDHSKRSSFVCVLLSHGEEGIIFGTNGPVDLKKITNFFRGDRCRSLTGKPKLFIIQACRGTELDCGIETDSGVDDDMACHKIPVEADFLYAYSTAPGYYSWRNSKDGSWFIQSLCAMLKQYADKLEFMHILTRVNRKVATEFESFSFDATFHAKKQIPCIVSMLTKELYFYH
How it was run: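 Read-out is CASP3 mRNA level by TaqMan qRT-PCR in human HepaRG cells after 48 h chemical exposure. Eight half-log concentrations topping at 100 uM were tested in 0.5% DMSO; gain or loss was fitted relative to DMSO.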

[4] = read-out: Cytochrome P450 (CYP24A1), CYP24A1 (gene 1591); assay: LTEA_HepaRG_CYP24A1: Life Technologies and Expression Analysis (LTEA) Assay for Cytochrome P450 (CYP24A1) using HepaRG (AID 2283478)
How it was run: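 HepaRG, 48 h chemical exposure, 8-pt half-log CRC from 100 uM, 0.5% DMSO vehicle, duplicates. Endpoint: CYP24A1 mRNA by Fluidigm TaqMan qRT-PCR, normalized ACTB/GAPDH/POLR2A; gain/loss fit vs DMSO.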

[5] = read-out: Cytochrome P450 (CYP1A2), CYP1A2 (gene 1544); assay: LTEA_HepaRG_CYP1A2: Life Technologies and Expression Analysis (LTEA) Assay for Cytochrome P450 (CYP1A2) using HepaRG (AID 2283479)
How it was run: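 CYP1A2 transcript induction or loss, quantified by Fluidigm qRT-PCR against three housekeeping genes, was fitted bidirectionally against 0.5% DMSO controls. Human HepaRG cells received eight half-log concentrations from 100 uM over 48 h.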

[6] = read-out: cysteine-aspartic acid protease (CASP8), CASP8 (gene 841); assay: LTEA_HepaRG_CASP8: Life Technologies and Expression Analysis (LTEA) Assay for cysteine-aspartic acid protease (CASP8) using HepaRG (AID 2283480)
How it was run: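 HepaRG, 48 h exposure, duplicate wells; 8 conc, half-log from 100 uM, 0.5% DMSO. Serum-free induction medium. CASP8 mRNA by TaqMan qRT-PCR, norm. ACTB/GAPDH/POLR2A; gain/loss fitted vs DMSO.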

[7] = read-out: Cytochrome P450 (CYP2B6), CYP2B6 (gene 1555); assay: LTEA_HepaRG_CYP2B6: Life Technologies and Expression Analysis (LTEA) Assay for Cytochrome P450 (CYP2B6) using HepaRG (AID 2283481)
How it was run: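 HepaRG cells plated 48 h, switched to serum-free induction medium, then dosed 48 h (8 points, half-log from 100 uM, 0.5% DMSO). RNA isolated; CYP2B6 expression measured by qRT-PCR; gain or loss fitted relative to DMSO.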

CYP2C8 (gene 1558) = assay: LTEA_HepaRG_CYP2C8: Life Technologies and Expression Analysis (LTEA) Assay for CYP2C8 using HepaRG (AID 2283483)
How it was run: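 CYP2C8 mRNA induction or loss, by qRT-PCR normalized to ACTB/GAPDH/POLR2A, is read in HepaRG cells after 48 h treatment. Concentrations run from 100 uM down in half-log dilutions, with 0.5% DMSO as vehicle and baseline.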

CYP2C9 (gene 1559) = assay: LTEA_HepaRG_CYP2C9: Life Technologies and Expression Analysis (LTEA) Assay for CYP2C9 using HepaRG (AID 2283484)
How it was run: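 Cells plated 48 h, switched to serum-free induction medium, then treated in duplicate for 48 h at eight concentrations (max 100 uM, 0.5% DMSO). RNA then analysed by qRT-PCR for CYP2C9; curves fitted in both directions relative to DMSO.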

CYP2E1 (gene 1571) = assay: LTEA_HepaRG_CYP2E1: Life Technologies and Expression Analysis (LTEA) Assay for CYP2E1 using HepaRG (AID 2283485)
How it was run: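 HepaRG cells, plated 48 h, then exposed 48 h in serum-free induction medium to eight half-log concentrations from 100 uM in 0.5% DMSO, duplicate. CYP2E1 mRNA by qRT-PCR, normalized to ACTB/GAPDH/POLR2A; bidirectional fit versus DMSO.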

CYP4A11 (gene 1579) = assay: LTEA_HepaRG_CYP4A11: Life Technologies and Expression Analysis (LTEA) Assay for CYP4A11 using HepaRG (AID 2283486)
How it was run: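 HepaRG, 48 h chem exposure, 8 conc (100 uM top, half-log), 0.5% DMSO vehicle; qRT-PCR readout, housekeeping-gene normalized; bidirectional curve fit vs DMSO baseline.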

[8] = read-out: Cytochrome P450 3A4 (Homo sapiens) (UniProt P08684); assay: LTEA_HepaRG_CYP3A4: Life Technologies and Expression Analysis (LTEA) Assay for CYP3A4 using HepaRG (AID 2283487)
How it was run: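 Differentiated HepaRG cells in serum-free induction medium exposed in duplicate for 48 h to 8 half-log concentrations up to 100 uM in 0.5% DMSO. CYP3A4 mRNA measured by qRT-PCR normalized to ACTB, GAPDH and POLR2A; bidirectional fit versus DMSO.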

[9] = read-out: DNA damage-inducible transcript 3 (DDIT3), DDIT3 (gene 1649); assay: LTEA_HepaRG_DDIT3: Life Technologies and Expression Analysis (LTEA) Assay for DNA damage-inducible transcript 3 (DDIT3) using HepaRG (AID 2283488)
How it was run: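 HepaRG cells, 48 h after plating, exposed 48 h in serum-free induction medium to 8 half-log concentrations up to 100 uM in 0.5% DMSO, in duplicate. DDIT3 mRNA measured by TaqMan qRT-PCR, normalized to ACTB, GAPDH and POLR2A. Fitted bidirectionally against DMSO.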

[10] = read-out: Pro-epidermal growth factor (Homo sapiens) (UniProt P01133); assay: LTEA_HepaRG_EGF: Life Technologies and Expression Analysis (LTEA) Assay for Epidermal growth factor (EGF) using HepaRG (AID 2283489)
How it was run: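 HepaRG, 48 h dosing, 100 uM top, half-log x8, 0.5% DMSO. Readout: TaqMan qRT-PCR (Fluidigm array), housekeeping-normalized. Gain or loss of signal fit vs DMSO.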

[11] = read-out: Early growth response protein 1 (EGR1) transcription factor, EGR1 (gene 1958); assay: LTEA_HepaRG_EGR1: Life Technologies and Expression Analysis (LTEA) Assay for Early growth response protein 1 (EGR1) transcription factor using HepaRG (AID 2283490)
How it was run: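 Read-out is EGR1 mRNA level by qRT-PCR, normalized to three housekeeping genes and analysed for gain or loss of signal against 0.5% DMSO. Source cells: human HepaRG, treated 48 h at up to 100 uM in half-log dilutions.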

[12] = read-out: Ezrin (EZR), EZR (gene 7430); assay: LTEA_HepaRG_EZR: Life Technologies and Expression Analysis (LTEA) Assay for Ezrin (EZR) using HepaRG (AID 2283491)
How it was run: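 Differentiated human HepaRG cells, 48 h after plating, were exposed in serum-free induction medium for 48 hours to eight half-log concentrations up to 100 uM in 0.5% DMSO. EZR mRNA was measured by TaqMan qRT-PCR, normalized to ACTB, GAPDH and POLR2A, and fitted bidirectionally against DMSO.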

[13] = read-out: Cytochrome P450 3A7 (Homo sapiens) (UniProt P24462); assay: LTEA_HepaRG_CYP3A7: Life Technologies and Expression Analysis (LTEA) Assay for CYP3A7 using HepaRG (AID 2283492)
How it was run: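 Human HepaRG liver cells, 48 h post-plating, switched to serum-free induction medium and exposed in duplicate for 48 h. Dosing: 100 uM top, half-log dilutions, 8 points, 0.5% DMSO vehicle. Read-out: CYP3A7 mRNA, gain or loss fitted against DMSO baseline.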

[14] = read-out: Cytochrome P450 2C19 (Homo sapiens) (UniProt P33261); assay: LTEA_HepaRG_CYP2C19: Life Technologies and Expression Analysis (LTEA) Assay for CYP2C19 using HepaRG (AID 2283482)
How it was run: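 Transcript levels of CYP2C19 were quantified by qRT-PCR after HepaRG cells were treated for 48 hours with test chemicals up to 100 uM (eight half-log concentrations, 0.5% DMSO vehicle). Gain or loss of signal was fitted relative to DMSO.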

Measured: AC50

Cytochrome P450 3A4 (Homo sapiens), sequence (P08684 whole entry, looked up): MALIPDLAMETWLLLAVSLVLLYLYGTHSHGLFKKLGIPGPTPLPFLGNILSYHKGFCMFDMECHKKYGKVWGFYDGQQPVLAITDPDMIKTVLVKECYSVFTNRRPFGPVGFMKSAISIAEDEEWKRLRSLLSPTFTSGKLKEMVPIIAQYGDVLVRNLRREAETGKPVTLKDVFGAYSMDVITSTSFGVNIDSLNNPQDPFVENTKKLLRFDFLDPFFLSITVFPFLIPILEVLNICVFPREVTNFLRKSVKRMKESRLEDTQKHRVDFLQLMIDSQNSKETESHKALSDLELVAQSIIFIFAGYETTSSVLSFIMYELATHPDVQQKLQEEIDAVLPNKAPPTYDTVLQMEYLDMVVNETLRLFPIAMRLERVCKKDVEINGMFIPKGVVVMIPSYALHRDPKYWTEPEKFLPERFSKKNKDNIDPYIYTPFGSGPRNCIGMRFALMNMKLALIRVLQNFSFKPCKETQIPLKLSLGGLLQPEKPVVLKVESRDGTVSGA
Cytochrome P450 3A7 (Homo sapiens), sequence (P24462 whole entry, looked up): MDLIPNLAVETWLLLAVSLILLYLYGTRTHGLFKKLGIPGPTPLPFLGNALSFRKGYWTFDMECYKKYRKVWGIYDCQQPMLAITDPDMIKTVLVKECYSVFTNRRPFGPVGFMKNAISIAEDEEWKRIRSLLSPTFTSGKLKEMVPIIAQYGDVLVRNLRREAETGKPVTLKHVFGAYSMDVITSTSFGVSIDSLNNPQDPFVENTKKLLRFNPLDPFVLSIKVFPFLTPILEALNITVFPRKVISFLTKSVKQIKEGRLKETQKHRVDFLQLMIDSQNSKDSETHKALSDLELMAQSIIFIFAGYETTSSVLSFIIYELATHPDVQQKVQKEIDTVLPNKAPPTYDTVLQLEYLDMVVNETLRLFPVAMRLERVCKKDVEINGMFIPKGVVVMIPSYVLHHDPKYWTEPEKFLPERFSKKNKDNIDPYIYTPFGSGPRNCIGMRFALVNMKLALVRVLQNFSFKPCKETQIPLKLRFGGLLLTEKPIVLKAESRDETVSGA
Apoptosis regulator Bcl-2 (Homo sapiens), sequence (P10415 whole entry, looked up): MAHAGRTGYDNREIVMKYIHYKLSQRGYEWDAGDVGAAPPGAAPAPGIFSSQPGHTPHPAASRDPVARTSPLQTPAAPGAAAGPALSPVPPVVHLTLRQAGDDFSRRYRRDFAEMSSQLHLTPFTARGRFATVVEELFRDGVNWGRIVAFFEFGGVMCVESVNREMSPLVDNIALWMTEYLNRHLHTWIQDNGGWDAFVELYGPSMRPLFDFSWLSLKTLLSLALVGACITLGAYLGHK
Cytochrome P450 2C19 (Homo sapiens), sequence (P33261 whole entry, looked up): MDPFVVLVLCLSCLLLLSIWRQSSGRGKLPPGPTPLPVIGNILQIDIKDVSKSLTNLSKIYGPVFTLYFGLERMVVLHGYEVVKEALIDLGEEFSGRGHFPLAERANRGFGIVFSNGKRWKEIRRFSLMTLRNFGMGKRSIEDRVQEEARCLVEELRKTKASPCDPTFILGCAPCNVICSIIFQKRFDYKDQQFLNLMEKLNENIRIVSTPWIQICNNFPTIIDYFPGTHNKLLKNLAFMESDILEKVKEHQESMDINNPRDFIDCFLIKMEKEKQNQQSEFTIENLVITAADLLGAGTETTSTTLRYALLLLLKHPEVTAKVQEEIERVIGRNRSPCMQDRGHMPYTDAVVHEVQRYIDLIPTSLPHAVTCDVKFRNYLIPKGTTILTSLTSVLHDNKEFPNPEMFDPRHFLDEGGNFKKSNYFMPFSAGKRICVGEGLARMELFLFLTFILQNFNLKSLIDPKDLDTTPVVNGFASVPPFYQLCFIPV

CCCCCCCCCCCCCCO
active: [5] 50 µM
inactive: BCL2L11 (gene 10018) | [1] | [2] | [3] | Caspase-3 (Homo sapiens) | [4] | [6] | [7] | CYP2C8 (gene 1558) | CYP2C9 (gene 1559) | CYP2E1 (gene 1571) | CYP4A11 (gene 1579) | [8] | [9] | [10] | [11] | [12] | [13]

c1ccc2cc3ccccc3cc2c1
active: [7] 13.2 µM | CYP2E1 (gene 1571) 50 µM | [13] 13.2 µM
inactive: BCL2L11 (gene 10018) | [1] | [2] | [3] | Caspase-3 (Homo sapiens) | [4] | [6] | [14] | CYP2C8 (gene 1558) | CYP2C9 (gene 1559) | CYP4A11 (gene 1579) | [8] | [9] | [10] | [12]

O=C(O)c1cccc(C(=O)O)c1
inactive: BCL2L11 (gene 10018) | [1] | [2] | [3] | Caspase-3 (Homo sapiens) | [4] | [6] | [7] | CYP2C8 (gene 1558) | CYP2C9 (gene 1559) | CYP2E1 (gene 1571) | CYP4A11 (gene 1579) | [8] | [9] | [10] | [12] | [13]
active: [5] 82.6 µM

CC(C)c1nnc2ccc(-c3ocnc3-c3cc(F)ccc3F)cn12
active: [1] 56.3 µM | [7] 0.619 µM | CYP2C8 (gene 1558) 82.6 µM | CYP2C9 (gene 1559) 71.7 µM | CYP2E1 (gene 1571) 22.2 µM | CYP4A11 (gene 1579) 33.6 µM | [8] 1.42 µM | [9] 80.1 µM | [11] 12.3 µM | [12] 2.38 µM | [13] 81.6 µM
inactive: BCL2L11 (gene 10018) | [2] | [3] | Caspase-3 (Homo sapiens) | [4] | [5] | [6] | [10]
